Assay outcomes deposited in PubChem by National Center for Advancing Translational Sciences (NCATS).
AmpC no deterg = AmpC beta-lactamase inhibition without detergent; AmpC nitrocefin hydrolysis, absorbance 480 nm, 0.0001% Triton; Potency, µM (series often up to 57.1 µM), for the others: top-dose activity change, negative = inhibition, hits mostly inhibitors; actives 0.52% (n = 330,000);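 also: potency is read from the fitted curve at half-maximal effect; plate controls were no compound for no effect and no enzyme for full effect; nearly all actives have a fitted effect of over 20% in size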
Target sequence (P00811 whole entry, looked up): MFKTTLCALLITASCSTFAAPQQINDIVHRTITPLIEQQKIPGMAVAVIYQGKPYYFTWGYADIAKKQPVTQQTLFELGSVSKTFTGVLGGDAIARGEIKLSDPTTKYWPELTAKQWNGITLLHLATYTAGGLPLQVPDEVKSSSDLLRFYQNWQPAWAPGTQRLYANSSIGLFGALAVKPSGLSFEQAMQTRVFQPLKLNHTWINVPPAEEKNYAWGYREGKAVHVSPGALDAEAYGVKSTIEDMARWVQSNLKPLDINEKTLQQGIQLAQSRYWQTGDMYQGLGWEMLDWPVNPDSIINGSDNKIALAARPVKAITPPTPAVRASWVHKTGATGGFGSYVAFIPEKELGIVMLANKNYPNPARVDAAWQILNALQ
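20 mM phosphate pH 7.0 + 0.01% (detergent screen) or 0.0001% Triton X-100; 5.3 nM AmpC reagent; cpd preinc 15 min RT; nitrocefin (800 uM stock) to start; A480 q20 s × 4 min; Activity was normalised to no-enzyme and no-compound control wells.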
HCV inh = inhibitors of hepatitis C virus infection | Huh7.5.1 HCVcc-Cre infection, luciferase reporter, 44 h | Potency, µM (series often up to 41.8 µM), inactives show at the highest dose activity change, negative = inhibition, usual class: inhibitors | AID 651820 | actives 3.4% (n = 340,000); also: potency is read from the fitted curve at half-maximal effect
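After 44 h co-culture of compound, cells and HCVcc-Cre (~0.5 moi), substrate is added for 15 min at room temperature and luciferase measured over 15 sec. Cells were seeded at 1,000/well and pre-cultured 4 h.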
FMDV inh = blocks foot and mouth disease virus | Potency, µM (series often up to 57.9 µM), for the others: at the top dose activity change, negative = inhibition, usual class: inhibitors | FMDV antiviral cell-based qHTS | AID 1159524 | actives 1.2% (n = 410,000); calls by dose curve; tested in HEK293T cells; also: read-out not given here; potency is read from the fitted curve at half-maximal effect; nearly all actives have a fitted effect of over 45% in size
HCMV inh = human cytomegalovirus inhibition; HFF cells, HCMV-luciferase reporter, 72 h; stronger effect = lower value; activity change, negative = inhibition, % at 57.5 µM; actives 4.5% (n = 410,000); in the data active = activity change below about -60%; inconclusive = no clear call, values can overlap the other calls; inactive = above about -39%
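Human foreskin fibroblasts infected with luciferase-reporter HCMV at MOI 1 PFU/cell, compounds at two doses. Luciferase measured 72 h post infection; normalized to buffer-only basal and Salinomycin (10uM) controls.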
AmpC detergent = blocks E. coli AmpC beta-lactamase in detergent assay; P00811; AmpC hydrolysis of nitrocefin, absorbance 480 nm, 0.01% Triton; Potency, µM (series often up to 114 µM), without a hit: top-dose activity change, negative = inhibition, most hits filed as inhibitors; actives 0.041% (n = 370,000);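 also: potency is read from the fitted curve at half-maximal effect; 0% = no-compound wells and -100% = no-enzyme wells; nearly all actives have a fitted effect of over 25% in size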
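20 mM phosphate pH 7.0 + 0.01% (detergent screen) or 0.0001% Triton X-100; 5.3 nM AmpC reagent; cpd preinc 15 min RT; nitrocefin (800 uM stock) to start; A480 q20 s × 4 min; Activity was normalised to no-enzyme and no-compound control wells.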
The depositor's hits bear a star; [ ] = another dose, or the depositor's remark. Hits are enriched below; roughly 7.3% of the tested compounds scored in any of these assays. Unless noted, calls follow the shape of the dose curve; as a rule, active = well fitted curve in the direction sought with a large enough effect; inconclusive = small, poorly fitted or top-dose-only effect, or another doubt; inactive = no such curve, though single readings can be large; an effect the other way counts as inactive or inconclusive. Unless noted, % is scaled to controls: 0 for no effect and ±100 for the full control effect.

Results for CCN1CCN(Cc2ccc(NC(=O)c3ccc(C)c(NC(=O)c4cncc(-c5cccs5)c4)c3)cc2C(F)(F)F)CC1 ?
HCV inh: inconclusive; FMDV inh: -15.7%

Results for COc1ccc(NC(=O)c2cccc(N3C(=O)C4C5C=CC(C6CC56)C4C3=O)c2)cc1 (stereo unspecified) ?
AmpC no deterg: -36.2%; FMDV inh: 39.8µM*; HCMV inh: -8.2; AmpC detergent: -9.1%

What do the screens show for `COc1ccc(Cl)cc1NC(=O)CN(C)C(=O)c1sc2ccccc2c1Cl`?
AmpC no deterg: -17.1%; HCV inh: 12.6µM*; FMDV inh: -14.7%; HCMV inh: 2.7; AmpC detergent: -12.3%

Results for CC(C)=CCCC1(C)C=Cc2c(O)c3c(c(CC=C(C)C)c2O1)OC12C(=CCCC1C(C)(C)O[C@@]2(C/C=C(\C)C(=O)O)C(=O)O)C3=O (stereo partly specified) ?
FMDV inh: -1.5%

What do the screens show for `COc1cc(OC)cc(C(=O)NCCN2C(=O)S/C(=C\c3cccs3)C2=O)c1`?
AmpC no deterg: -24.9%; HCV inh: 8.91µM*; FMDV inh: inconclusive; HCMV inh: -6.7; AmpC detergent: -4.5%

How did O=S(=O)(c1ccc(Br)cc1)c1nc(-c2ccccc2)oc1NCCN1CCOCC1 do in these assays?
AmpC no deterg: 30.1%; HCV inh: inconclusive; FMDV inh: -23.7%; HCMV inh: -2.9; AmpC detergent: -2.9%

How did Cc1ccc(NC(=O)C2CCCN(S(=O)(=O)c3ccc4c(c3)oc(=O)n4C)C2)cc1Cl (stereo unspecified) do in these assays?
FMDV inh: inconclusive; HCMV inh: 14.0; AmpC detergent: -2.6%

What do the screens show for `COc1cccc(/C=N/NC(=O)CNC(=O)COc2ccccc2)c1O`?
AmpC no deterg: -29.0%; HCV inh: -6.6%; FMDV inh: 8.4%; HCMV inh: 11.1; AmpC detergent: 2.2%

How did COc1ccc(S(=O)(=O)NCc2cccnc2)cc1C(=O)NC1CCCCC1 do in these assays?
AmpC no deterg: -13.3%; FMDV inh: 5.2%; HCMV inh: 39.3; AmpC detergent: -0.8%

How did Cc1cc(NC(=O)c2cccc(Oc3ccccc3)c2)n[nH]1 do in these assays?
AmpC no deterg: -39.7%; HCV inh: -23.0%; FMDV inh: 32.3%; HCMV inh: -70.9*; AmpC detergent: -5.6%

Results for CC(C)(C)c1ccc(C(=O)Nc2ccc(S(N)(=O)=O)cc2)cc1 ?
AmpC no deterg: -36.0%; HCV inh: 22.4µM*; FMDV inh: -21.8%; HCMV inh: -37.4; AmpC detergent: -9.4%

How did CCc1ccc(NC(=O)C2CCCN(S(=O)(=O)c3c(C)noc3/C=C/N(C)C)C2)cc1 (stereo unspecified) do in these assays?
FMDV inh: 0.0%; HCMV inh: 14.9; AmpC detergent: 11.7%

What do the screens show for `CCOC(=O)c1ccc(NC(=O)C2CCCN(S(=O)(=O)c3ccc(F)cc3)C2)cc1` (stereo unspecified)?
AmpC no deterg: -4.1%; HCV inh: inconclusive; FMDV inh: 22.4µM*; HCMV inh: 39.4; AmpC detergent: inconclusive

Results for CC(Oc1ccc2c(-c3ccccc3)cc(=O)oc2c1)C(=O)NCC(O)c1ccccc1 (stereo unspecified) ?
AmpC no deterg: 88.8%; HCV inh: 8.91µM*; FMDV inh: -24.2%; HCMV inh: 10.1; AmpC detergent: inconclusive

Results for COc1ccc(C(=O)CC(=O)C(=O)Nc2ccc(C)cc2Cl)cc1 ?
AmpC no deterg: -25.1%; HCV inh: 10µM*; FMDV inh: -16.6%; HCMV inh: 2.5; AmpC detergent: -0.9%

How did CC(=O)c1ccc(NC(=O)Nc2ccc(S(=O)(=O)N3CCCC3)cc2)cc1 do in these assays?
AmpC no deterg: 14.1µM*; HCV inh: inconclusive; FMDV inh: 0.0%; HCMV inh: inconclusive; AmpC detergent: -5.7%

What do the screens show for `CC1CN=C(c2cc(Cl)c(N)c(Cl)c2)c2c3ccccc3nn21` (stereo unspecified)?
HCMV inh: 79.2

What do the screens show for `CCN(CC)C(=O)c1sc2c(c1C)c(=O)n(-c1ccc(C)c(C)c1)c(=O)n2CC(=O)Nc1ccc(OC)cc1OC`?
FMDV inh: -7.5%; HCMV inh: -3.4; AmpC detergent: -4.1%

What do the screens show for `CCC(C)(C)NC(=O)CSc1nc(Cc2ccccc2)nc2ccccc12`?
AmpC no deterg: 14.9%; HCV inh: -25.6%; FMDV inh: -23.1%; HCMV inh: -71.6*; AmpC detergent: -15.2%

How did O=C(CCn1nc(-c2ccccc2)c2ccccc2c1=O)NN1CCOCC1 do in these assays?
AmpC no deterg: -9.9%[2.29 µM]; HCV inh: 19.5%; FMDV inh: -11.5%; HCMV inh: -70.4*; AmpC detergent: -10.1%

What do the screens show for `COc1cccc(S(=O)(=O)NCc2ccc(C(=O)Nc3cccc(Cl)c3)cc2)c1`?
AmpC no deterg: -51.9%; HCV inh: 10µM*; FMDV inh: 25.1µM*; HCMV inh: -11.9; AmpC detergent: inconclusive

Results for CC(CCc1ccc(O)cc1)NCCC(c1ccccc1)c1ccccc1 (stereo unspecified) ?
AmpC no deterg: -24.3%; HCV inh: 14.1µM*; FMDV inh: 24.8%; HCMV inh: -10.1; AmpC detergent: -9.2%

Results for COc1ccc(C2=NS(=O)(=O)N(C)C(C(=O)Nc3ccc4c(c3)OCO4)=C2)cc1OC ?
AmpC no deterg: 7.5%; HCV inh: 12.6µM*; FMDV inh: inconclusive; HCMV inh: 8.5; AmpC detergent: 0.5%

Results for CC1CCc2nn(CC(=O)N3CCCCCC3)cc2C1 (stereo unspecified) ?
AmpC no deterg: 0.562µM*; HCV inh: 2.5%; FMDV inh: 26.5%; HCMV inh: 12.2; AmpC detergent: -3.4%

How did CCCCCCCCC(=O)NCc1ccc(O)c(OC)c1 do in these assays?
AmpC no deterg: -17.1%; HCV inh: -7.2%; FMDV inh: inconclusive; HCMV inh: -10.0; AmpC detergent: -9.1%

What do the screens show for `CCC(C)NS(=O)(=O)c1ccc(NC(=O)Cc2ccc(OC)cc2)cc1` (stereo unspecified)?
AmpC no deterg: -21.7%; HCV inh: inconclusive; FMDV inh: -6.3%; HCMV inh: inconclusive; AmpC detergent: inconclusive

How did CC(=O)Nc1ccc(N=c2cc([N+](=O)[O-])cc(Cl)n2O)cc1 do in these assays?
AmpC no deterg: -12.5%; HCV inh: 10µM*; FMDV inh: 0.3%; HCMV inh: -85.0*; AmpC detergent: -6.6%

How did CCN(CC)S(=O)(=O)c1ccc2oc(SCC(=O)Nc3cc(C)on3)nc2c1 do in these assays?
AmpC no deterg: -11.4%; HCV inh: 6.31µM*; FMDV inh: -2.6%; HCMV inh: inconclusive; AmpC detergent: -5.4%

Results for C[C@@H](NCCCc1cccc(C(F)(F)F)c1)c1cccc2ccccc12 ?
HCMV inh: -5.9

How did COC(=O)[C@@H]1C[C@@H](NC(=O)c2cnsn2)CN1Cc1ccc(Cl)cc1 do in these assays?
FMDV inh: 3.0%
